# Measurements: PubChem BioAssay (NCI)
# The panel holds about 83,000 compounds, 20% with a hit somewhere; the sample as a whole holds those more often.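 The test compound was applied at a single concentration to cells in 96-well plates for 48 hours, and percent growth was recorded.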 Values without a mark were called inactive. Calls of active or inactive are those of the source. The calls were made as follows: active = growth percent below 10; inactive = the rest.
# How the values were obtained:
# Assay in all cases: NCI-60 one-dose screen, 48 h (100 = growth as untreated, 0 = no growth, -100 = all killed)
# [1] = system: RPMI-8226 leukemia; settings: 10 µM unless noted
# [2] = system: OVCAR-8 ovarian; settings: 10 µM unless noted
# [3] = system: OVCAR-5 ovarian; settings: 10 µM unless noted
# [4] = system: OVCAR-4 ovarian; settings: 10 µM unless noted
# [5] = system: SK-OV-3 ovarian; settings: 10 µM unless noted
# [6] = system: OVCAR-3 ovarian; settings: 10 µM unless noted
# [7] = system: HS 578T breast; settings: 10 µM unless noted
# [8] = system: NCI/ADR-RES ovarian; settings: 10 µM unless noted
# [9] = system: T-47D breast; settings: 10 µM unless noted
# [10] = system: BT-549 breast; settings: 10 µM unless noted
# [11] = system: MDA-MB-435 melanoma; settings: 10 µM unless noted
# [12] = system: SW-620 colon; settings: 10 µM unless noted
# [13] = system: MCF7 breast; settings: 10 µM
# [14] = system: HCT-116 colon; settings: 10 µM unless noted
# [15] = system: KM12 colon; settings: 10 µM unless noted
# [16] = system: IGROV1 ovarian; settings: 10 µM unless noted
# [17] = system: HCC-2998 colon; settings: 10 µM unless noted
SMILES,growth [1],growth [2],growth [3],growth [4],growth [5],growth [6],growth [7],growth [8],growth [9],growth [10],growth [11],growth [12],growth [13],growth [14],growth [15],growth [16],growth [17]
Cc1ccc(C(=O)c2oc3ccc4c(C)cc(=O)oc4c3c2C)cc1,0.992% (active),8.23% (active),66%,33.9%,46.9%,28.7%,86.5%,29.5%,14.8%,40.8%,29.7%,23.2%,9.99% (active),21.7%,17.8%,–,–
O=c1cc(-c2ccccc2)oc2cc(OCc3cn(Cc4ccc(F)cc4)nn3)cc(OCc3cn(Cc4ccc(F)cc4)nn3)c12,45.6%,12.7%,55.1%,-9.56% (active),–,21.2%,20.9%,70.4%,40.6%,18.8%,40.9%,60.3%,53.3%,18.2%,43.3%,43.5%,74.1%
CCC(C)(C)C(=O)O[C@H]1C[C@@H](C)C=C2C=C[C@H](C)[C@H](CC[C@@H]3CC=CC(=O)O3)[C@H]21,-16.7% (active),61.6%,142%,106%,115%,51.2%,94.6%,90.6%,80.8%,95.9%,60.3%,17.7%,36.8%,-5.88% (active),87.5%,–,88.8%
COc1ccc2c(c1)C=C1CSCC3=Cc4cc(OC)ccc4OC13O2,19.5%,25.4%,41.1%,47.8%,–,-6.42% (active),-0.917% (active),-1.58% (active),48.4%,30.8%,-40% (active),33.2%,19.7%,9.24% (active),16.6%,31.6%,9.67% (active)
c1ccc(CNc2nc(Nc3ccccc3)nc3ccccc23)cc1,45.4%,34.9%,72.8%,36.8%,3.4% (active),39.6%,44.4%,62.3%,77.4%,89.2%,11.7%,56.1%,56.9%,58.2%,71.8%,–,37.2%
CCOC(=O)c1c2c(c(C)n1Cc1ccc(OC)cc1)-c1oncc1CC2,62.9%,88.3%,81.7%,89.6%,105%,98.5%,69.7%,85.8%,90.5%,104%,120%,96.4%,97.5%,80.2%,87.9%,–,106%
CCN1C(=O)N(CC)C2C1NN=c1s/c(=C3\C(=O)N(CC(C)(C)C)c4ccccc43)c(=O)n12 (configuration not stated),36.7%,32.7%,51.1%,27.6%,–,-18.4% (active),18.9%,11.3%,58.1%,21.7%,-21.3% (active),42.8%,20.2%,7.62% (active),17.6%,24.1%,26.7%
CCCCN1CCN(c2ccc3nc(-c4ccc5nc(-c6ccc(C(F)(F)F)cc6)[nH]c5c4)[nH]c3c2)CC1,-35.3% (active),-40.5% (active),-89.2% (active),-84.2% (active),–,-96.7% (active),-64.3% (active),54.8%,-37.3% (active),-53.2% (active),-85.3% (active),-76.9% (active),-74.3% (active),-70.7% (active),-88.3% (active),-82.3% (active),-84% (active)
O=S(=O)(c1ccccc1)n1cc2c(c1-c1ccccc1)CCc1sc(Nc3ccccc3)nc1-2,67.7%,79.8%,94.4%,75.2%,99.7%,72.5%,98.3%,76.8%,64.1%,103%,88%,94.4%,72.9%,83.3%,82.7%,–,110%
COc1ccc(-c2nc(-c3ccccn3)c(-c3ccccn3)n2CC(C)C)cc1OC1CCCC1,-1.78% (active),15.7%,33.8%,13.5%,8.21% (active),15.5%,43.3%,10.9%,21.5%,38.5%,26.9%,21.9%,10.8%,14.7%,8.2% (active),–,24.4%
CCn1c(-c2nonc2Nc2ccc(OC)cc2)nc2ccccc21,117%,102%,107%,101%,111%,112%,96.7%,96%,97.3%,103%,96.8%,104%,110%,97.4%,106%,–,111%
O=C(Nc1ccc(I)cc1F)c1cc(Cl)ccc1O,-29.3% (active),10.1%,26.1%,15%,4.21% (active),4.4% (active),5.53% (active),9.54% (active),-4.67% (active),–,-2.93% (active),8.71% (active),1.52% (active),-29.5% (active),-10.9% (active),–,17.6%
O=C(c1nc2ccccc2[nH]1)C1C(c2ccc(F)cc2)C2CC3CCCCC3N2[C@@]12C(=O)Nc1ccc(Cl)cc12 (some centres not stated),13.9%,61.2%,61.8%,31.5%,–,50.1%,69.2%,51%,37.4%,77.4%,42.4%,41%,21.4%,28%,43.9%,42.8%,43%
COc1ccc(-c2cn3c(C(=O)Nc4ccccc4Cl)c(-c4ccccc4)c4c3n2CCCC4)cc1,68.5%,83.6%,79.8%,74.6%,86.4%,84.1%,114%,81.7%,78.9%,–,80%,82.5%,71.3%,73.2%,82.8%,–,–
CN(CCc1ccccc1)C(=S)N(C(=O)c1ccc([N+](=O)[O-])cc1)c1ccc(Cl)cc1,-15.8% (active),99.3%,100%,86.3%,102%,83.5%,95.2%,98.4%,68%,–,85.9%,75.3%,33%,67.3%,49.6%,–,110%
COc1cccc(/C(C#N)=C/c2nc3c(N4CCOCC4)nc(Cl)nc3n2C)c1,-23.5% (active),9.5% (active),-37.6% (active),-65.9% (active),–,-78.7% (active),-7.18% (active),25.9%,-44.5% (active),-77% (active),-80.2% (active),-72% (active),-44.1% (active),-72.9% (active),16.2%,-29.8% (active),20%
COc1cc(/C=C2\CCC/C(=C\c3cc(CN4CCOCC4)c(O)c(OC)c3)C2=O)cc(CN2CCOCC2)c1O,19.9%,19%,34%,36.1%,–,19.4%,55.1%,23.3%,63.3%,52.5%,27.4%,31.1%,21.1%,23.3%,9.12% (active),50.7%,62.1%
